Screens deposited in PubChem by National Center for Advancing Translational Sciences (NCATS).
FBPA coupling cs: inhibits coupling enzyme system, counter-screen for aldolase hits. coupling enzyme system counterscreen, AmpLite Red fluorescence. activity change, negative = inhibition, % at 58.2 µM, hits read low. actives 0.67% (n = 290,000). AID 2472; in the data active = activity change below about -30%
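Fluorescence at 525 nm excitation and 598 nm emission measured inhibition of the coupled detection system without aldolase. Compounds (at 57.5 uM final) were preincubated 10 min at room temperature with coupling enzyme reagent before a 20 min substrate/AmpLite Red step.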
Tau fibril ThT: tau fibrillization inhibition (ThT binding) | recombinant tau K18 P301L, heparin-induced fibrillization, ThT fluorescence | P10636 | Potency, µM (series often up to 57.4 µM), most hits filed as inhibitors | actives 2.1% (n = 270,000) | AID 1460; also: nearly all actives have a fitted effect of over 55% in size
Target sequence (P10636 561-689 P618L limits assumed): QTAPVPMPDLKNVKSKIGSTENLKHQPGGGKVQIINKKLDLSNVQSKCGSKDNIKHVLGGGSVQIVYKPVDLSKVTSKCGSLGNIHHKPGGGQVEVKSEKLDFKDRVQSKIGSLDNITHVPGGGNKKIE
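Using a mix of unlabeled (15 uM) and Alexa 594-labeled (0.24 uM) tau K18 P301L, heparin-triggered fibrillization over 6 hr at 37 C was scored by ThT fluorescence.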
Tau fluor cs: counter-screen for tau fibril formation inhibitors; tau K18 P301L (four-repeat tau fragment) Alexa594 fluorescence, heparin fibrillization; Potency, µM (doses to about 57.7 µM); actives 0.93% (n = 280,000); also: nearly all actives have a fitted effect of over 55% in size
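Human K18 P301L tau (15 uM unlabeled plus 0.24 uM Alexa 594-labeled, final) in 100 mM sodium acetate pH 7 was mixed with compound and 20 uM heparin and incubated 6 hr at 37 C.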
Tau FP inhib: blocks human tau fibril formation measured by polarization; P10636; K18 P301L tau heparin fibrillization, Alexa594 FP, 6 h; Potency, µM (doses to about 57.7 µM), actives largely listed as inhibitors; actives 0.39% (n = 280,000); AID 1468; also: nearly all actives have a fitted effect of over 55% in size
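Steps: dispense K18 P301L tau (15 uM plus 0.24 uM Alexa 594 tracer, final) in pH 7 sodium acetate; add compound; add heparin (20 uM final); incubate 6 hr, 37 C; add ThT (30 uM final); after 1 hr ambient, read FP.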
Numbers stand for hits; i = inactive; ? = inconclusive; nt = no result shown; [ ] = dose if it differs, or a comment. In the library only some 2.7% were active in any assay of this set; here they are far more common. Unless noted, calls follow the shape of the dose curve; as a rule, active = well fitted curve in the direction sought with a large enough effect; inconclusive = small, poorly fitted or top-dose-only effect, or another doubt; inactive = no such curve, though single readings can be large; an effect the other way counts as inactive or inconclusive.

SMILES	FBPA coupling cs	Tau fibril ThT	Tau fluor cs	Tau FP inhib
Cc1cnc(CNc2ccnc(-c3ccc(N(C)C)cc3)n2)cn1	i	i	i	i
O=[N+]([O-])c1cc(-c2nc(-c3ccccc3)no2)ccc1NCc1cccnc1	nt	i	i	i
COCCN=c1scc(-c2cccs2)n1/N=C/c1ccc(O)c(O)c1O	-33	i	i	i
CNC(=O)CCCN1C(=O)CCn2nc(-c3cn(C)c4ccccc34)cc21	nt	i	i	i
COc1ccccc1C(=O)NN1C(=O)/C(=C/c2cccn2C)SC1=S	i	?	?	i
Oc1ccc2ccccc2c1C=Nc1ccccc1-c1nc2ccccc2[nH]1	-32.1	28.2µM	?	i
COc1ccc(-c2ccc(/C=C3\C(=O)N(c4ccccc4)N=C3c3ccccc3)o2)c([N+](=O)[O-])c1	i	?	?	i
Cc1cccc(NC(=O)c2c(NC(=O)c3ccccc3)sc3c2CCCC3)c1	nt	10µM	?	?
O=c1c(Br)c(Br)cnn1-c1ccccc1	i	31.6µM	i	?
CCN(c1ccccc1)S(=O)(=O)c1nnc(NC(=O)c2ccccc2)s1	nt	16µM	i	i
O=C1CC(=O)N(CCc2ccccc2)C(=O)N1CCc1ccccc1	i	28.2µM	i	?
O=c1cc(-c2ccccc2Cl)oc2c(NS(=O)(=O)c3cc(Cl)cc(Cl)c3O)ccc(O)c12	i	22.4µM	?	31.6µM
CC1=Nc2ccccc2/C1=C\c1nc(-c2ccc(C(F)(F)F)cc2)oc1O	i	12.6µM	11.2µM[quencher]	i
CCC(Oc1ccc(F)cc1)C(=O)Nc1nc(-c2ccc(F)cc2)ns1 (stereo not drawn)	nt	i	?	?
Nc1ccc(C(=O)N/N=C\c2cc(N=Nc3cccc4ccccc34)ccc2O)cc1	i	3.16µM	?	i
COc1cc(/C=N/NC(=O)CCn2c3ccccc3c3ccccc32)ccc1O	i	?	25.1µM[quencher]	i
COC(=O)N/N=C/c1cc(Br)ccc1O	i	?	i	i
COc1ccc(N2CCN(C(=O)CSc3n[nH]c(-c4ccccc4Cl)n3)CC2)cc1	nt	?	i	i
CCCCc1nc2c(c3c1C[C@H](C)OC3)CN(C(=O)C1CCCCC1)CC2	i	i[11.5 µM]	i[11.6 µM]	i[11.6 µM]
CCc1ccc2occ(CC(=O)Nc3ccc(OC)c(Cl)c3)c2c1	nt	?	25.1µM[quencher]	?
O=C(NCc1ccco1)c1cnc2ccccn2c1=O	i	i	i	i
COCCNC(=S)N(CCc1c(C)[nH]c2ccc(F)cc12)Cc1cccs1	i	i	14.1µM[quencher]	i
CCc1cc2c3c(c1)C(C)CC(C)(C)N3C(=O)/C2=C1\SC(=O)NC1=O (stereo not drawn)	i	14.1µM	?	i
CCCOc1ccc(N)cc1N	-66	3.2µM	11µM[quencher]	7.1µM
Cn1c(=O)c(C#N)c(-c2ccc(F)cc2)c2cc(C(=O)c3cc(Cl)cc(Cl)c3O)cnc21	i	14.1µM	i	i
SMILES	FBPA coupling cs	Tau fibril ThT	Tau fluor cs	Tau FP inhib
COc1ccc(Cl)cc1NS(=O)(=O)c1c(C)[nH]c(=O)[nH]c1=O	i	28µM	?	?
CCOC(=O)N1CCN(C2=Nc3cccc4cccc2c34)CC1	-57	?	i	i
CCOC(=O)CCN(c1ccccc1)S(=O)(=O)c1ccc2[nH]c(=O)ccc2c1	nt	i	i	i
CCC(=O)N1CCc2cc(S(=O)(=O)NC(Cc3ccccc3)C(=O)Nc3ccc(Cl)cc3)ccc21 (stereo not drawn)	nt	i	?	?
COCCCN1CC(=O)N2C(c3cccc(OC)c3OC)c3[nH]c4ccccc4c3C[C@H]2C1=O (stereo partly drawn)	i	nt	nt	nt
COc1cccc(CC(=O)n2nc(N)c3cc4ccc(OC)cc4nc32)c1	i	i	i	i
Cc1ccc(-n2ncc(Br)c(Br)c2=O)cc1	i	15.8µM	i	?
CN(C)S(=O)(=O)c1ccc(C(=O)Nc2ccc(-n3nncc3-c3ccccc3)cc2)cc1	nt	i	?	i
CC1=C(C(=O)Nc2ccc(C)cc2C)C(c2ccc(Br)cc2)n2ncc(C(=O)Nc3cccc(C)c3)c2N1 (stereo not drawn)	nt	i	i	?
Cc1cc(C(=O)N/N=C/c2cc(N=Nc3ccccc3)ccc2O)n[nH]1	i	7.08µM	?	i
Cc1ccc(C)c(CSc2nc(-c3ccccc3F)nc3c2Cc2c(CO)cnc(C)c2O3)c1	nt	i	i	i
COc1cccc(C2C3=C(Nc4[nH]n(-c5ccccc5)c(=O)c42)c2ccccc2C3=O)c1 (stereo not drawn)	i	5µM	?	i
CCSc1nnc(NC(=O)c2ccc(Br)s2)s1	i	i	i	i
